AI-2 QS mod = modulators of Vibrio harveyi AI-2 quorum sensing system; Vibrio harveyi JMH597 AI-2 luminescence/OD600 ratio, 9 h; hits give low values; strain lacks LuxN and CqsS sensors; 0 = neutral-control median; 300,000 compounds, 0.4% hits; activity change, % at 7.5 µM; in the data active means activity change below about -75%, passing the limit was not always enough;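 further: luminescence divided by OD600 gain over 9 h not by final OD600 alone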
ARNT TACC3 PPI = ARNT/TACC3 interaction disruption. Q9Y6A5. AlphaScreen His-ARNT PAS-B/GST-TACC3 binding, luminescence; TACC3 fragment carries E629A point mutation. inhibition, % at 9.99 µM. 390,000 compounds, 0.66% hits;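 active means mean inhibition of replicates at least 50% and at least half of replicates each reaching 50%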;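 further: 0% = complete ARNT plus TACC3 wells and 100% = ARNT alone without TACC3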
aDG glyco up = alpha-DG glycosylation activation. 360,000 compounds, 0.22% hits. activation, % at 10 µM. AID 624168. Pro5-aDG cells, alpha-DG glycosylation AlphaScreen (IIH6); 0% Pro5, 100% B10-LARGE cell signal;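 active means activation of at least 8% versus controls, or a plate z-score of at least 8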;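 further: Pro5 are CHO cells carrying HIG-tagged alpha-DG that lacks glycosylation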
A1 inh = inhibitors of the anti-apoptotic protein A1, read as caspase activation. MEF A1-2A-BIM cells, Caspase-Glo 3/7 luminescence, 3 h; percent of clofoctol response, vehicle zero. caspase activation, % (test concentration not listed). 330,000 compounds, 0.066% hits;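 active means over half of replicate activation scores above 10%, or exactly half above 10 with the replicate mean above 10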
SUMO Mot1 rescue = blocks SUMOylation pathway, rescuing yeast Mot1-301 growth | growth rescue, % at 18.8 µM | 320,000 compounds, 1% hits | AID 2716 | S. cerevisiae Mot1-301 growth rescue, ATP luminescence, 38.5C; percent above DMSO median, 100 means doubled;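 active means every valid replicate shows activation above 250% relative to neutral control wells; inactive means the rest, any valid replicate at or below 250%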;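 further: OY570 slx delta 5 strain wells were the positive control but not used for scaling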
* marks the source's active call; other numbers are inactive results; . = no result given. Only some compounds are listed: those with a hit (about 1.8% of all), similar ones and a draw of the others.

SMILES	AI-2 QS mod	ARNT TACC3 PPI	aDG glyco up	A1 inh	SUMO Mot1 rescue
O=C(COc1ccccc1F)c1ccc(O)cc1O	17.1	-0.2	-0.4	-3.0	1.4
CCOC(=O)c1cnc(-n2nc(C)cc2C)nc1N1CCOCC1	6.9	49.7*	0.4	-0.1	201.0
COc1ccc2sc(N(CCCN(C)C)C(=O)c3ccc(S(=O)(=O)N4CCc5ccccc5C4)cc3)nc2c1	8.0	9.0	-0.1	28.3*	-25.6
COCc1nnc(NC(=O)c2ccc(S(=O)(=O)N3CCOCC3)cc2)o1	24.0	45.2*	0.0	-0.3	-12.8
O=C1CC(c2ccc(F)cc2)CC(O)=C1C=NCCN1CCNCC1 (stereo unspecified)	11.0	-2.3	-0.1	0.3	300.7*
C[C@@H]1CN([C@@H](C)CO)C(=O)Cc2cc(NC(=O)CCN3CCOCC3)ccc2O[C@H]1CN(C)C(=O)Nc1ccc2c(c1)OCO2	.	29.6	.	.	.
CCn1c(C)c(C(C)=O)c(N2CCN(c3cccc(Cl)c3)CC2)nc1=S	4.7	2.0	0.2	-1.0	584.6*
O=C(Nc1ccc2nc(-c3ccccc3)[nH]c2c1)c1cccs1	-0.5	0.4	0.3	-0.5	7.4
CC(=O)N1CN(CCCn2ccnc2)Cc2c1sc1c2CCCC1	10.8	17.9	0.0	0.1	14.4
Cc1nnc2sc(SCC(=O)N3CCC(C)CC3)nn2c1=O	-5.4	63.3*	0.1	0.1	-8.7
CC(C)C1C(c2ccccc2)N(C)C(c2ccccc2)CC1(O)c1ccccc1 (stereo unspecified)	31.5	-1.7	0.0	0.6	378.6*
O=c1c2ccccc2nc2c3ccccc3c(NCCN3CCOCC3)nn12	10.1	.	.	-0.2	26.5
Cc1ccccc1NC(=O)CSc1nn2c(=O)c(C)nnc2s1	19.2	51.2*	-0.2	0.7	69.3
Fc1ccc(Cc2nnc(-c3cccs3)o2)cc1	1.3	-0.6	0.0	-0.2	-16.7
O=c1cnnc(N/N=C/c2cccs2)[nH]1	31.2	62.4*	-0.1	-0.1	.
O=C(COc1ccccc1)Nc1ncc2c(n1)CCCC2=O	7.3	14.8	0.0	0.9	291.9*
CC(C)C(=O)Nc1cccc(-c2nc3ccccc3c(=O)o2)c1	21.0	.	0.2	-2.9	.
CC1=C(C(=O)Nc2ccc(C)cc2C)C(c2ccc(Cl)cc2)n2nc(C(=O)OC(C)C)nc2N1 (stereo unspecified)	43.2	1.0	0.2	1.4	655.2*
Cc1cc(C)cc(N2C(=O)CC(Sc3nnnn3-c3ccccc3)C2=O)c1 (stereo unspecified)	18.7	3.8	-0.1	1.0	292.4*
CC(=O)Nc1ccc(NC(=O)Cc2sc(-c3cccnc3)nc2-c2ccc(C)cc2)cc1	16.6	-13.1	2.6	0.7	-5.8
CCOc1ccc(N(CC(=O)Nc2cc(OC)cc(OC)c2)S(=O)(=O)c2c(C)[nH]c(=O)[nH]c2=O)cc1	21.1	3.8	-0.3	0.1	23.7
O=C(Nc1nnc(C2=COCCO2)o1)c1ccc([N+](=O)[O-])cc1	20.7	41.5*	0.1	-2.5	5.2
C[C@H]1O[C@@H](n2cc(F)c(=O)[nH]c2=O)[C@H](O)[C@@H]1O	-82.8*	-0.6	0.1	-0.4	-4.1
CC1(C)Cc2ccccc2C2=C(C(=O)N3CCCCCC3)C(=O)C(=O)N21	10.2	-9.2	-0.4	0.0	307.1*
CN(Cc1cccnc1)C(=O)c1cc(COc2ccc3c(c2)CCCC3)on1	-79.9*	-14.6	0.8	-4.1	11.7
SMILES	AI-2 QS mod	ARNT TACC3 PPI	aDG glyco up	A1 inh	SUMO Mot1 rescue
COc1ccc2sc(N(CCCN(C)C)C(=O)c3ccc(S(=O)(=O)N4CCCC4)cc3)nc2c1	0.7	9.2	0.1	-1.8	-0.5
COc1ccccc1CNC(=O)C/C(C)=N/NC(=O)COc1ccc(C)cc1Br	10.1	-5.8	-0.2	-0.5	168.1
CSc1ccc(CN2CCC(Oc3ccc(C(=O)N4CCCC4)cc3)CC2)cc1	36.8	4.1	0.7	-0.4	276.9*
COc1cccc(NC(=O)CSc2nn3c(=O)c(C)nnc3s2)c1	16.6	66.6*	0.6	-0.4	-14.5
O=S(=O)(/C=C/c1ccccc1)NC1CCCCCCC1	8.8	-4.3	0.5	-0.3	328.0*
N#C[C@@H]1[C@@H](c2ccc(C#CCC3CCCC3)cc2)[C@H](CO)N1C(=O)CN1CCOCC1	.	-21.2	.	.	.
Cc1[nH]c2ccccc2c(=O)c1CN(C)Cc1ccccc1	2.1	.	-0.1	-0.3	331.4*
O=C(C[C@H]1CC[C@@H](NC(=O)Nc2cc(F)ccc2F)[C@H](CO)O1)Nc1ccc(-c2ccccc2)cc1	.	48.4*	.	.	.
CCN(CC)S(=O)(=O)c1ccc(C(=O)NCC(=O)NC2CC2)cc1	29.7	0.2	0.2	0.6	-2.9
COc1cc2c(cc1OC)-c1cc(NC3CC3)nc(=O)n1CC2	1.0	53.1*	-0.1	0.7	-0.1
O=C(Nc1ccc(Cc2ccncc2)cc1)c1ccco1	-81.9*	-4.2	0.8	0.2	264.1
N/C(=N\OC(=O)COc1ccc(Br)cc1)c1cccnc1	-36.1	-6.4	0.2	-0.6	15.8
COc1cc(C)nn1-c1ccc(Cl)cc1	12.3	-3.2	0.0	0.2	36.8
CCOc1cc(C(N)=O)cc(OCC)c1OCC	14.4	19.2	0.0	0.4	-12.2
CC(C)(CC(=O)OCC(=O)Nc1ccccc1F)CC1=NS(=O)(=O)c2ccccc2N1	10.3	-0.8	0.2	0.5	-20.4
CCc1nc(C)cn1S(=O)(=O)c1cc(C)c(OC)c(C)c1C	20.0	-5.4	-0.1	0.2	-14.1
O=C(Nc1ccc(Nc2ccccc2)cc1)c1ccco1	-96.4*	13.9	0.4	-0.6	21.4
COc1ccc(-c2cc(C(=O)NCC3CCCO3)c3ccccc3n2)c(OC)c1 (stereo unspecified)	9.8	0.7	-0.1	-0.7	6.3
Cc1cc(C)cc(N(CC(=O)NCc2ccccc2Cl)S(=O)(=O)c2c(C)[nH]c(=O)[nH]c2=O)c1	21.5	4.4	-0.2	0.3	2.8
COCCNC(=S)N/N=C(\C)c1ccc(Cl)s1	12.1	-5.4	0.2	0.8	-13.2
